This note sets out measurements from PubChem BioAssay (EPA / NIEHS).

Each structure is given as a SMILES string. Values joined by “and” are separate entries in the source; they are usually repeats but may differ in a detail not shown here. Equal entries are not always repeated. Results filed as inconclusive are left out. The source holds several records for some structures; these can differ, active in one and inactive in another. Active and inactive are the calls of the source. Rule for the calls, unless noted: active = hit-call score of the fitted dose curve at least 0.9, where 1 is the maximum; inconclusive = response in the unintended direction; inactive = score below 0.9.

Experiment [1] deals with Retinoic acid receptor alpha (Homo sapiens) (UniProt P10276). Description: NVS_NR_hRAR_Antagonist: NovaScreen (NVS) Nuclear Receptor Binding Assay for human Retinoic Acid Alpha Receptor Antagonism (RAR) (AID 2283358). The essentials:
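Cell-free TR-FRET binding assay with extracted human RARalpha in antagonist mode, read 2 h after dosing. Loss of signal was fitted relative to DMSO; the primary screen used 25 uM in duplicate, with concentration series on follow-up.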

The target of experiment [2] is mouse Estrogen Receptor alpha (Era), Esr1 (gene 13982) (UniProt P19785). Kind of experiment: NVS_NR_mERa: NovaScreen (NVS) Nuclear Receptor Binding Assay for mouse Estrogen Receptor alpha (Era) (AID 2283378).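 Note: hit means loss of bound radioligand signal relative to DMSO.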 The essentials: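 Test chemicals competed against a specific radioligand for binding to cell-free mouse Era. Duplicate wells at 25 uM were read 18 hours later by filter-based radiodetection, with loss of signal against DMSO scored as activity.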

The target of experiment [3] is Estrogen receptor beta (Homo sapiens) (UniProt Q92731). Kind of experiment: OT_ER_ERbERb_1440: Odyssey Thera (OT) 24-hour HEK293T Protein-Complementation Assay for Estrogen Receptor-beta/-beta Homodimer (AID 2283380).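 Note: scored as signal increase over DMSO baseline for both agonists and antagonists.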 The essentials:
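HEK293T cells stably expressing ER beta LBD (aa 310-547) homodimer fragment-complementation reporter, dosed 24 h. Cells formaldehyde-fixed, Draq5-stained; gain in nuclear (agonist) or nuclear plus cytoplasmic (antagonist) fluorescence versus DMSO read by laser scanning cytometry.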

Experiment [4] addresses Estrogen receptor (Homo sapiens) (UniProt P03372). Kind of experiment: OT_ERa_GFPERaERE_0480: Odyssey Thera (OT) 8-hour HeLa Transcription Induction Assay for Estrogen Receptor (AID 2283381; active = hit-call score of the fitted dose curve at least 0.9, where 1 is the maximum; inactive = score below 0.9). In short, it runs like this:
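HeLa cells dosed with compound and imaged by fluorescence microscopy at 8 h; GFP induction from an ERE reporter quantified by high-content image analysis and fitted as gain of signal against DMSO baseline.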

Experiment [5] has the same target. Description: OT_ERa_GFPERaERE_0120: Odyssey Thera (OT) 2-hour HeLa Transcription Induction Assay for Estrogen Receptor (AID 2283382). The essentials:
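HeLa cells were dosed with test chemical and read 2 hours later for GFP-ERα/ERE-linked fluorescent protein induction by fluorescence microscopy. Gain-of-signal was fitted relative to DMSO baseline, quantified by high content image analysis.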

Experiment [6] has as its target Retinoic acid receptor RXR-alpha (Homo sapiens) (UniProt P19793). Kind of experiment: OT_NURR1_NURR1RXRa_0480: Odyssey Thera (OT) 8-hour HEK293T Protein Complementation Assay for Nurr1/retinoid X receptor (RXR) (AID 2283385). The essentials: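 HEK293T cells expressing Nurr1 and RXRα fused to reporter fragments were dosed with compound for 8 hours. Complex formation was read as fluorescence intensity and analysed as gain of signal against DMSO as baseline.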

Experiment [7] shares this target. Kind of experiment: OT_NURR1_NURR1RXRa_1440: Odyssey Thera (OT) 24-hour HEK293T Protein Complementation Assay for Nurr1/retinoid X receptor (RXR) (AID 2283386). In short, it runs like this: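 HEK293T cells were dosed with compound and read 24 h later by fluorescence intensity in a protein-fragment complementation format, where Nurr1–RXRα interaction reconstitutes a split reporter. Activity was fitted as gain of signal relative to DMSO baseline.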

Experiment [8] addresses Nuclear receptor subfamily 1 group I member 2 (Homo sapiens) (UniProt O75469). Description: NVS_NR_hPXR: NovaScreen (NVS) Nuclear Receptor Binding Assay for human Pregnane X Receptor (PXR) (AID 2283365).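 Note: a drop in FRET signal versus DMSO baseline means the compound binds.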 In short, it runs like this:
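Binding was measured by time-resolved fluorescence resonance energy transfer after a 2 h exposure of extracted human PXR protein without cells. Compounds were first tested at 25 uM in duplicate, with concentration series for actives; DMSO defined baseline.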

Experiment [9] has as its target human Peroxisome Proliferator-activated Receptor alpha (PPARa), PPARA (gene 5465) (UniProt Q07869). Kind of experiment: NVS_NR_hPPARa: NovaScreen (NVS) Nuclear Receptor Binding Assay for human Peroxisome Proliferator-activated Receptor alpha (PPARa) (AID 2283359).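 Note: activity means loss of TR-FRET signal versus DMSO baseline.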 In short, it runs like this: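 Cell-free TR-FRET binding assay with extracted PPARα protein, read 1 h after dosing. Primary screen in duplicate at 25 uM, with actives retested in concentration series. Loss of signal versus DMSO.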

Experiment [10] addresses Retinoic acid receptor alpha (Homo sapiens) (UniProt P10276). Kind of experiment: NVS_NR_hRARa_Agonist: NovaScreen (NVS) Nuclear Receptor Binding Assay for human Retinoic Acid Alpha Receptor Agonism (RAR) (AID 2283361). In short, it runs like this:
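Cell-free TR-FRET binding readout with extracted receptor protein, read 2 hours after dosing; gain-of-signal fitted relative to DMSO. Screened in duplicate at 25 uM, actives then run in concentration-response.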

Experiment [11] deals with Agonist Androgen Response Element (ARE), AR (gene 367) (UniProt P10275). Kind of experiment: OT_AR_ARELUC_AG_1440: Odyssey Thera (OT) 24-hour CHO-K1 Luciferase Assay for Agonist Androgen Response Element (ARE) (AID 2283379). In short, it runs like this:
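CHO-K1 cells carrying an ARE-driven luciferase reporter were exposed to compounds for 24 h. Luminescence was then read after adding a D-luciferin/ATP mix, and activity was scored as a gain in signal over DMSO vehicle.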

Experiment [12] concerns guinea pig Dopamine Transporter (DAT), gene 100714898. Kind of experiment: NVS_TR_gDAT: NovaScreen (NVS) Transporter Assay for guinea pig Dopamine Transporter (DAT) (AID 2283369).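 Note: active compounds lower bound radioligand signal relative to DMSO.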 In short, it runs like this: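 Test chemicals were incubated 2 h with guinea pig striatal membranes and a radioligand; bound label was separated by filtration and counted. Screening ran at 25 uM, followed by concentration-response testing to a 50 uM maximum.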

Experiment [13] has as its target human Dopamine Transporter (DAT), SLC6A3 (gene 6531) (UniProt Q01959). Kind of experiment: NVS_TR_hDAT: NovaScreen (NVS) Transporter Assay for human Dopamine Transporter (DAT) (AID 2283374).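 Note: activity means loss of bound radioligand signal relative to DMSO.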 In short, it runs like this:
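Cell-free radioligand displacement binding at human DAT, 1 h after dosing, with filtration and scintillation counting. Primary screen in duplicate at 25 uM, actives then in concentration series. Loss of bound signal versus DMSO scored.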

Experiment [14] has as its target PGR (gene 5241) (UniProt P06401). Description: NVS_NR_hPR: NovaScreen (NVS) Nuclear Receptor Binding Assay for human Progestron Receptor (PR) (AID 2283360).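 Note: active means loss of bound radioligand signal versus DMSO baseline.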 In short, it runs like this: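 T47D lysate; tritiated or iodinated radioligand; scintillation count at 18 h. DMSO = negative control/baseline. Primary: 25 uM, duplicate. Secondary: concentration series for actives.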

Experiment [15] concerns rat Norepinephrine Transporter (NET), gene 83511. Kind of experiment: NVS_TR_rNET: NovaScreen (NVS) Transporter Assay for rat Norepinephrine Transporter (NET) (AID 2283373). The essentials:
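Rat forebrain membranes; radioligand binding measured by filter-based scintillation counting 1 hour after dosing. Loss of specific binding versus DMSO baseline scored; primary screen in duplicate at 25 uM, actives followed up in concentration series.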

Experiment [16] has as its target rat Serotonin Transporter (SERT), Slc6a4 (gene 25553) (UniProt P31652). Description: NVS_TR_rSERT: NovaScreen (NVS) Transporter Assay for rat Serotonin Transporter (SERT) (AID 2283375). In short, it runs like this:
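Steps: rat forebrain membranes dosed with chemical (25 uM duplicate primary; concentration series for actives); 1 h incubation; labelled ligand bound, filtered, counted by scintillation. Activity scored as signal loss vs DMSO.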

Experiment [17] deals with human Norepinephrine Transporter (NET), SLC6A2 (gene 6530) (UniProt P23975). Description: NVS_TR_hNET: NovaScreen (NVS) Transporter Assay for human Norepinephrine Transporter (NET) (AID 2283377).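 Note: displacement of radioligand from human NET seen as loss of scintillation signal.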 The essentials:
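Cell-free radioligand binding using CHO-derived membrane protein expressing human NET, read by filter scintillation counting 1 h after dosing; loss of signal vs DMSO. Initial duplicate screen at 25 uM, actives retested in concentration series.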

Experiment [18] deals with guinea pig Sigma Receptor, Non-selective Binding, SIGMAR1 (gene 100135589) (UniProt Q60492). Kind of experiment: NVS_OR_gSIGMA_NonSelective: NovaScreen (NVS) Nuclear Receptor Binding Assay for guinea pig Sigma Receptor, Non-selective Binding (AID 2283367). In short, it runs like this:
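Radioligand displacement on guinea pig brain membranes, read by filter-based scintillation counting 1 h after dosing. Loss of signal versus DMSO; initial duplicate single-point screen at 25 uM, actives followed in concentration series.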

Experiment [19] has as its target human Adenosine Transporter (Adot), SLC29A1 (gene 2030) (UniProt Q99808). Kind of experiment: NVS_TR_hAdoT: NovaScreen (NVS) Transporter Assay for human Adenosine Transporter (Adot) (AID 2283368). In short, it runs like this: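 U937-derived membranes, cell-free radioligand binding, filter scintillation 1 h after dosing. 25 uM duplicate screen; hits (e.g. 30% inhibition) run in concentration-response up to 50 uM; loss of signal versus DMSO.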

In experiment [20] the target is human Thyroid Receptor Alpha (TRa), THRA (gene 7067) (UniProt P10827). Description: NVS_NR_hTRa_Antagonist: NovaScreen (NVS) Nuclear Receptor Binding Assay for human Thyroid Receptor Alpha Antagonism (TRa) (AID 2283362).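 Note: activity is loss of signal relative to DMSO baseline.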 In short, it runs like this:
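Chemicals were first screened in duplicate at 25 uM, then actives were retested in concentration series. Binding to the extracted receptor was measured 1 h after dosing by AlphaLISA chemiluminescence, with decreased signal versus DMSO scored as activity.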

Sequence of Estrogen receptor (Homo sapiens) (P03372 whole entry, looked up): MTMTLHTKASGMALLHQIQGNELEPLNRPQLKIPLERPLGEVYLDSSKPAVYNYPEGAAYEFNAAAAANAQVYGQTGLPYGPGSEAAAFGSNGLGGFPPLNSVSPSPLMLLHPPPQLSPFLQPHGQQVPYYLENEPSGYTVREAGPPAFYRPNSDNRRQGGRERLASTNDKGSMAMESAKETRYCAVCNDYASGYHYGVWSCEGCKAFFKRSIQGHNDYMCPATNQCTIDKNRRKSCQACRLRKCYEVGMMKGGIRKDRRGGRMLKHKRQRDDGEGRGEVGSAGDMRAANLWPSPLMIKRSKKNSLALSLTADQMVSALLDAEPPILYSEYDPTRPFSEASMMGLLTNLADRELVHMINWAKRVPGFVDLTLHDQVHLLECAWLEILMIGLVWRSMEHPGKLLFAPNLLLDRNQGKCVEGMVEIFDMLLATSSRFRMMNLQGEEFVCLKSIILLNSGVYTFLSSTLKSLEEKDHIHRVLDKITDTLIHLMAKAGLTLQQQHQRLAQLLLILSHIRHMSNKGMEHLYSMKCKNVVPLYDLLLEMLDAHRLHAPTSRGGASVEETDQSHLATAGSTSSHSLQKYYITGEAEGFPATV
Sequence of Nuclear receptor subfamily 1 group I member 2 (Homo sapiens) (O75469 whole entry, looked up): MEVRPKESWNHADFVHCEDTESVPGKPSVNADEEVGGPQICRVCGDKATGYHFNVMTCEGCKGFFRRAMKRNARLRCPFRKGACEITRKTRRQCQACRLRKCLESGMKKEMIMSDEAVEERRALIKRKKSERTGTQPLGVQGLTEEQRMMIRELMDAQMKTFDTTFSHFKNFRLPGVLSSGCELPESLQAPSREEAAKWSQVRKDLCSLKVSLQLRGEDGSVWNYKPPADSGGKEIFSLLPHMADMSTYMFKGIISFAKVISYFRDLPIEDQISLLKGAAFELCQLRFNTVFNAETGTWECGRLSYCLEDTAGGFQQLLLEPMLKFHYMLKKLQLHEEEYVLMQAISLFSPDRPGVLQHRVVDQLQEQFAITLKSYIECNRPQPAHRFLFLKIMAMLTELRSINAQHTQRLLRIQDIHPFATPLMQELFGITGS
Sequence of Retinoic acid receptor RXR-alpha (Homo sapiens) (P19793 whole entry, looked up, the tested form may be a part): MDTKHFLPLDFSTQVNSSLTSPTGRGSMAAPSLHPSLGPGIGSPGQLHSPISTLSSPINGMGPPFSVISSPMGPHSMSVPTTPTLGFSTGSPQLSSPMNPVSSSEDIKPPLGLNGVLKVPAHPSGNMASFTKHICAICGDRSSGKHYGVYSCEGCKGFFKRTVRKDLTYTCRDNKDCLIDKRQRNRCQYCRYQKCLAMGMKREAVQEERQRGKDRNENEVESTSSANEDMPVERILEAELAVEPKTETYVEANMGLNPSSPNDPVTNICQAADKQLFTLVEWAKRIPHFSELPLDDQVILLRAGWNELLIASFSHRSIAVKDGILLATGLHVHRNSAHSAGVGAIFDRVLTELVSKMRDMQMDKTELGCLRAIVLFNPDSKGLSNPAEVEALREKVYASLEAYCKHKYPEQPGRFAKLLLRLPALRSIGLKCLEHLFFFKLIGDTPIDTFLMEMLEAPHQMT
Sequence of Estrogen receptor beta (Homo sapiens) (Q92731 whole entry, looked up, the tested form may be a part): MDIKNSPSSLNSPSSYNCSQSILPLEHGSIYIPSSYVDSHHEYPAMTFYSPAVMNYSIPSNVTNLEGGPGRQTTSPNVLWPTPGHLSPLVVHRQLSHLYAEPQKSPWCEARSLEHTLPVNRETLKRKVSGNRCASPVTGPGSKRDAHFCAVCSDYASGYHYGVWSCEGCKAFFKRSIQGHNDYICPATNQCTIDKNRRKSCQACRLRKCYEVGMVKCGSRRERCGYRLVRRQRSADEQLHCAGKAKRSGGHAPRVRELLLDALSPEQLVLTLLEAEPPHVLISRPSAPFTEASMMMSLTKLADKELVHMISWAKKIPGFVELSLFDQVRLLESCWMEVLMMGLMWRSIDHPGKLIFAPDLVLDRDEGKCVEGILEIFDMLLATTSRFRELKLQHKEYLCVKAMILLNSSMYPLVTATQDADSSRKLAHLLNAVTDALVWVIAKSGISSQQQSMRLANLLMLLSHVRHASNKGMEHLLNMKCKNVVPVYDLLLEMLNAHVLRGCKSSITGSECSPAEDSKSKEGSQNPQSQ
Sequence of human Peroxisome Proliferator-activated Receptor alpha (PPARa), PPARA (gene 5465) (Q07869 whole entry, looked up): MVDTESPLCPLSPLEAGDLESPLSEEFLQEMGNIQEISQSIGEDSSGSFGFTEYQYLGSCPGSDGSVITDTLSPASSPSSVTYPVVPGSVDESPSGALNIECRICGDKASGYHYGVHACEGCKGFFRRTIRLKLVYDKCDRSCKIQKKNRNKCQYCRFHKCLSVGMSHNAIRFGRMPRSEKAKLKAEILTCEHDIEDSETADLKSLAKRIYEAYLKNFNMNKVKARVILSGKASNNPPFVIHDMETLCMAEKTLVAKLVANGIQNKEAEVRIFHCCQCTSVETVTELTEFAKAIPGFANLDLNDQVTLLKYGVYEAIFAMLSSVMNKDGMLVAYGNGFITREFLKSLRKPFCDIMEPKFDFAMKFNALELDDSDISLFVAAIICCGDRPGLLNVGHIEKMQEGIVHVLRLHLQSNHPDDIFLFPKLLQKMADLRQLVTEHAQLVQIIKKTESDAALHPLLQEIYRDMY
Sequence of human Norepinephrine Transporter (NET), SLC6A2 (gene 6530) (P23975 whole entry, looked up): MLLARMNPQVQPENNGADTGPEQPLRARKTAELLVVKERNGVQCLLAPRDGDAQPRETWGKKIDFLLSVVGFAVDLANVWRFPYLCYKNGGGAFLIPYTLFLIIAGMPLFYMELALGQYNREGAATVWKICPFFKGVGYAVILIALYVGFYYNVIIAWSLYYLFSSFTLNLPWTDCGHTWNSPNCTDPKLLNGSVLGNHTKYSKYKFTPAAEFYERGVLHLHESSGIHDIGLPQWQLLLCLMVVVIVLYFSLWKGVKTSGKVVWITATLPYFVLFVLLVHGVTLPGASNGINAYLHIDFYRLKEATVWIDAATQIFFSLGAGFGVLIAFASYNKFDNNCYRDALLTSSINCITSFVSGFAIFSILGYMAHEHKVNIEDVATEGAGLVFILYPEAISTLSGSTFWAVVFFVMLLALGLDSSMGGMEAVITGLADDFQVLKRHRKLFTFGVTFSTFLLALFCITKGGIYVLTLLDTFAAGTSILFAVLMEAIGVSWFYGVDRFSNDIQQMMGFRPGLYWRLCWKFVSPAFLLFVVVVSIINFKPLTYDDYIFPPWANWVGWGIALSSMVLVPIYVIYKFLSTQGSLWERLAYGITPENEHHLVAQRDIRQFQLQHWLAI
Sequence of Retinoic acid receptor alpha (Homo sapiens) (P10276 whole entry, looked up): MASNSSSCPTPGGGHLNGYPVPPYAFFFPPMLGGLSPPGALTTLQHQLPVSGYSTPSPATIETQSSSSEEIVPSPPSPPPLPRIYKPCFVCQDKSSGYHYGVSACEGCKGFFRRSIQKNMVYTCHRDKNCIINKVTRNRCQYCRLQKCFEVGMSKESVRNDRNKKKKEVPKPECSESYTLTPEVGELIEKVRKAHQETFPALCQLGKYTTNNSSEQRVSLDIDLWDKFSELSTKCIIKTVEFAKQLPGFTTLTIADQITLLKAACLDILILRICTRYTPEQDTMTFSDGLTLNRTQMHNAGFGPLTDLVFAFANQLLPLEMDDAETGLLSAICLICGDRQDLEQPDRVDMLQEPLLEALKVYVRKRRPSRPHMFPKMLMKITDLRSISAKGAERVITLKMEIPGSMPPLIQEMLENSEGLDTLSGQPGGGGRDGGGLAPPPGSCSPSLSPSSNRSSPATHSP
Sequence of human Dopamine Transporter (DAT), SLC6A3 (gene 6531) (Q01959 whole entry, looked up): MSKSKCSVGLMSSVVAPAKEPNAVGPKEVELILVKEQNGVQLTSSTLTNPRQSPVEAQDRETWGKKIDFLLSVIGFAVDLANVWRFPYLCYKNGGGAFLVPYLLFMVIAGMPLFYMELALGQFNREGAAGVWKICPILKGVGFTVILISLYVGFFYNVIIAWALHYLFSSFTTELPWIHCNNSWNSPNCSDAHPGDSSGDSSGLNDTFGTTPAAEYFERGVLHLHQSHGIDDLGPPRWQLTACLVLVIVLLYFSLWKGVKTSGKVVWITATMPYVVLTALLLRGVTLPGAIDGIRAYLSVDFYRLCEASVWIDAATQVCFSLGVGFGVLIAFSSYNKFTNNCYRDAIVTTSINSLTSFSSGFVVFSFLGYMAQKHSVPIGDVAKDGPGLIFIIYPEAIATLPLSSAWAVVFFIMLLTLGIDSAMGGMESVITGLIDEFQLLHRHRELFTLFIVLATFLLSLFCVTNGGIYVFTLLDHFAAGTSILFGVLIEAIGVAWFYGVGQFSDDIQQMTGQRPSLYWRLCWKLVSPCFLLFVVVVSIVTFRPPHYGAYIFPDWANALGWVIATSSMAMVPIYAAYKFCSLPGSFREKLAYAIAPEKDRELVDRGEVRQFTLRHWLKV
Sequence of rat Serotonin Transporter (SERT), Slc6a4 (gene 25553) (P31652 whole entry, looked up): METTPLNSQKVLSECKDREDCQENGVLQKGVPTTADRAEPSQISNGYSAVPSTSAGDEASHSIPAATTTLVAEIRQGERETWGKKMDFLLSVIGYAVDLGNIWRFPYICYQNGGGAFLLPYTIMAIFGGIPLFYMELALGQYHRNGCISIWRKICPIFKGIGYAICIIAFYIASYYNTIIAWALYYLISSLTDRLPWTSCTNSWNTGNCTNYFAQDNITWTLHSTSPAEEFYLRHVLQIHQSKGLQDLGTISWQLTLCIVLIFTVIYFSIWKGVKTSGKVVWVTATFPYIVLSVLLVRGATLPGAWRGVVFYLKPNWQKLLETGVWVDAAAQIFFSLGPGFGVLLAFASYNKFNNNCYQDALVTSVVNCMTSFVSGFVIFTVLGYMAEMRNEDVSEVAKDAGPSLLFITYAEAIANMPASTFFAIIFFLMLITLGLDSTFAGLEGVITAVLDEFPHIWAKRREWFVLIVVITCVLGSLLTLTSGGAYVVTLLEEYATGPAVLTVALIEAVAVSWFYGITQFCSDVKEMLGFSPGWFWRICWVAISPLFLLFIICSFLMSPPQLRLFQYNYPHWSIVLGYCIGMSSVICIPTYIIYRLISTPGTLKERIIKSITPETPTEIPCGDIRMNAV

As a reminder, the AC50 is the concentration giving half of the maximal activity seen. Take `CCCCCCCCOC(=O)c1ccc(O)cc1`: the result in experiment [1] was inactive. Further, the AC50 in experiment [2] was 1.72 µM (active); in experiment [3], 5.35 µM (active); in experiment [4] it was 3.7 µM (active); in experiment [5], 3.43 µM (active); in experiment [6] it was 74.7 µM (active); in [7] it was 92.8 µM (active).

Consider `CCCCCC1CCC(=O)O1` (configuration not stated), for which the compound was called inactive in [8], in [3], in [4], in [5] and in experiment [6].

`CCCCN(CCCC)CCCCCCN(CCCC)CCCC`: the result in [9], in experiment [3], in experiment [4], in [5] and in experiment [6] was inactive.

With `CCO[Si](CC)(OCC)OCC`, the outcome in [1], in experiment [10], in experiment [8], in experiment [11], in experiment [3] and in [4] was inactive. Further, the result in experiment [5], in [6] and in [7] was inactive.

In the case of `C[C@]12CC[C@@H]3c4ccc(O)cc4CC[C@H]3[C@@H]1CC[C@@H]2O`, the outcome in experiment [8], in experiment [6] and in experiment [7] was inactive. In addition, the results for the AC50 in experiment [12] and in [13] were 1.74 µM (active) and 0.17 µM (active), respectively.

Regarding `CC(CO)(CO)[N+](=O)[O-]`, the compound was classed as inactive in experiment [14].

In the case of `C=CC(O)CCCCC` (configuration not stated), the outcome in experiment [8], in experiment [6] and in experiment [7] was inactive.

With `CCCCC/C=C\C=C\C(=O)OCC`, the AC50 was 9.24 µM (active) in experiment [8], 12.5 µM (active) in experiment [3] and 95.6 µM (active) in [4]. The compound was called inactive in [5] and in [6].

`CC(=O)Oc1c(C)c(C)c2c(c1C)CC[C@@](C)(CCC[C@H](C)CCC[C@H](C)CCCC(C)C)O2`: the call in experiment [8], in [4] and in experiment [5] was inactive.

With `CC1=CCC(=C(C)C)CC1`, the compound was classed as inactive in [8], in experiment [4], in [5] and in experiment [6].

Regarding `CC(=O)OC/C=C(C)/C=C/C=C(C)/C=C/C1=C(C)CCCC1(C)C`, the AC50 in experiment [8] was 2.21 µM (active); in experiment [6] it was 27.5 µM (active). Besides, the outcome in experiment [3], in experiment [4] and in experiment [5] was inactive.

For the compound `CCCCCCCCCCOC(=O)c1ccccc1C(=O)OCCCCCCCC`, the compound was classed as inactive in experiment [8], in experiment [11], in experiment [3], in experiment [4] and in experiment [5].

For the compound `C#C[C@]1(O)CC[C@H]2[C@@H]3CCc4cc(O)ccc4[C@H]3CC[C@@]21C`, the call in experiment [9] and in experiment [6] was inactive. The AC50 in experiment [14] is 0.221 µM (active); in experiment [12] it was 1.32 µM (active); in experiment [15], 5.14 µM (active); in experiment [13], 0.463 µM (active); in experiment [16], 2.39 µM (active); in experiment [17], 514 nM (active) and 517 nM (active) and 623 nM (active). Moreover, in experiment [6], the AC50 was 35.3 µM (active).

`O=C(c1ccc(OCCN2CCCCC2)cc1)c1c(-c2ccc(O)cc2)sc2cc(O)ccc12`: the half-maximal activity concentration (AC50) in experiment [9] was 6.51 µM (active) and 6.99 µM (active) and 5.41 µM (active); in experiment [8], 1.7 µM (active) and 3.59 µM (active) and 1.46 µM (active); in experiment [18], 4.67 µM (active); in [19] it was 14.6 µM (active); in experiment [12], 2.14 µM (active); in [13] it was 1.76 µM (active). The AC50 in [16] was 9.25 µM (active); in [17] it was 366 nM (active); in experiment [6], 11.9 µM (active); in [7], 11.9 µM (active) and 11.8 µM (active). The outcome in experiment [6] and in [7] was inactive.

Regarding `O=S(=O)(O)c1cc(S(=O)(=O)O)c2c(N=Nc3ccccc3)c(O)ccc2c1`, the outcome in experiment [20], in experiment [3], in [4] and in [5] was inactive.

In the case of `c1ccc2scnc2c1`, the compound was called inactive in [8], in experiment [3], in [4], in experiment [5] and in experiment [6].

For `CC(=O)c1ccc2ccccc2c1`, the call in experiment [9], in experiment [3], in [4], in experiment [5] and in [7] was inactive.
